Inconclusive results are not listed. Where a call stands in place of a potency, no number is given. Values without a mark were called inactive. Calls of active or inactive are those of the source. Unless noted, the call rests on the fitted dose curve; in most records, active means well fitted curve in the direction sought with a large enough effect; inconclusive means small, poorly fitted or top-dose-only effect, or another doubt; inactive means no such curve, though single readings can be large; an effect the other way counts as inactive or inconclusive.
Tests used:
[1] = qHTS to identify inhibitors of the type 1 interferon - major histocompatibility complex class I in skeletal muscle: primary screen against the NCATS Pharmaceutical Collection (AID 1347407);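 further: luminescence of HiBiT knocked into endogenous HLA-B as interferon-induced MHC class I level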
Summary of the method: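 Immortalized human myoblasts (C25cl48) with HiBiT knocked into endogenous HLA-B*08:01 were stimulated with 4 ng/ml IFN-beta and treated with compounds (8-point, 1:5, top 46 uM final) for 24 h at 37 C; HiBiT lytic luminescence read.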

[2] = target: Protein phosphatase 1D (Homo sapiens) (UniProt O15297); experiment: RapidFire Mass Spectrometry qHTS Assay for Modulators of WT P53-Induced Phosphatase 1 (WIP1) (AID 1347424);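 further: amount of dephosphorylated VEPPL-S-QETFS peptide product formed by WIP1; series mostly up to about 63 µM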
Summary of the method: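 WIP1 (10 nM final) was preincubated 1 h at room temperature with compounds in Tris-HCl pH 7.5, 30 mM MgCl2, TCEP, EGTA, BSA; 2 uM VEPPL-pS-QETFS phosphopeptide was added for 5 min, quenched with formic acid, and dephosphorylated product quantified by RapidFire MS.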

[3] = target: Protein phosphatase 1D (Homo sapiens) (UniProt O15297); experiment: Rhodamine-PBP qHTS Assay for Modulators of WT P53-Induced Phosphatase 1 (WIP1) (AID 1347425)
Summary of the method: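 WIP1 (5 nM final) was preincubated with compound for 1 hour at room temperature. It then dephosphorylated 10 uM VEPPL-pS-QETFS peptide in Tris-HCl pH 7.5 with 30 mM MgCl2. Released Pi was detected by 10 uM Rh-PBP fluorescence (ex 525/em 598 nm) read at 1-min intervals for 11 min, as delta f1 - f0.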

[4] = Primary qHTS for inhibitors of La Crosse Virus (LACV) - induced cell death in SH-SY5Y cells (AID 1508616);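 further: top concentration of the series differs between compounds; higher means more rescue of cells from virus-induced death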
Summary of the method: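 Luminescent ATP readout (ATPLite 1step, 5 min room temperature) measured rescue from LACV-induced death after 6 days of infection at 0.01 MOI; normalized to infected DMSO wells and uninfected DMSO wells.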

[5] = Primary qHTS for small molecule stabilizers of the endoplasmic reticulum resident proteome: Secreted ER Calcium Modulated Protein (SERCaMP) assay (AID 1508630)
Summary of the method: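 GLuc-SERCaMP-expressing SH-SY5Y cells, pretreated 16 h with compound, are challenged with thapsigargin to empty ER calcium stores; after 4 h, coelenterazine is added directly to the medium and luminescence is imaged.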

[6] = A High-Content qHTS Against Drug Library for the Identification of Small Molecules that Inhibit DYT1 Early Onset Primary Dystonia-Associated Cell Pathology (AID 1645839; calls by dose curve; further: series mostly up to about 46 µM)
Summary of the method: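 Readout: %pathology, the punctate EGFP-TorsinA distribution from imaging, as the primary channel and cell count as the toxicity counterscreen. HEK293 Flp-In cells expressing delE TorsinA were induced with tetracycline and treated with compound for 48 h.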

[7] = target: Cytochrome P450 2C9 (Homo sapiens) (UniProt P11712); experiment: Cytochrome P450 family 2 subfamily C member 9 (CYP2C9) small molecule antagonists: luciferase biochemical (cell-free) qHTS assay (AID 1645842; active means well fitted curve in the direction sought with a large enough effect in the repeat runs; an effect the other way counts as inactive or inconclusive; further: nearly all actives have a fitted effect of over 55% in size; further: potency means the concentration at half of the fitted maximal effect)
Summary of the method: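 Luminescence, after 20 min with luciferin detection reagent, reflected CYP2C9 turnover during a 1 h NADPH-driven reaction at 37C. Enzyme-substrate mix contained 0.4% bovine serum albumin and was preincubated with compound 10 min at room temperature.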

[8] = target: Cytochrome P450 2D6 (Homo sapiens) (UniProt P10635); experiment: Cytochrome P450 family 2 subfamily D member 6 (CYP2D6) small molecule antagonists: luciferase biochemical (cell-free) qHTS assay (AID 1645840; active means well fitted curve in the direction sought with a large enough effect in the repeat runs; an effect the other way counts as inactive or inconclusive; further: nearly all actives have a fitted effect of over 55% in size; further: potency means the concentration at half of the fitted maximal effect)
Summary of the method: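 P450-Glo luminescent screen: recombinant CYP2D6 enzyme–proluciferin substrate mix preincubated with compound 10 min at room temperature, then NADPH regeneration added for 1 h at room temperature. Detection reagent added for 20 min; luciferin light read as relative luminescence units.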

[9] = target: Calcium and integrin-binding protein 1 (Homo sapiens) (UniProt Q99828); experiment: Primary qHTS for Identification of Calcium Integrin Binding Protein 1 (CIB1) Competitor (AID 1508620);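 further: GST tagged CIB1 binding a fluorescein labelled alphaIIb integrin peptide tracer; top concentration of the series differs between compounds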
Summary of the method: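 Fluorescence polarization competition: CIB1-GST (1 uM final) preincubated with compound 15 min at room temperature, then FITC-labeled alphaIIb peptide (100 nM final) added for another 15 min. Polarization read at Ex 480/Em 540.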

[10] = Counterscreen qHTS for small molecule stabilizers of the endoplasmic reticulum resident proteome: GLuc-NoTag assay (AID 1508627);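 further: SH-SY5Y cells given compound then 100 nM thapsigargin to empty ER calcium; series mostly up to about 76 µM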
Summary of the method: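 SH-SY5Y cells stably expressing constitutively secreted GLuc (no SERCaMP tag) were pre-incubated 5 h, treated with compound for 19 h, then 100 nM thapsigargin for 4 h at 37C; medium GLuc read by coelenterazine luminescence.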

[11] = Confirmatory qHTS for small molecule stabilizers of the endoplasmic reticulum resident proteome: Secreted ER Calcium Modulated Protein (SERCaMP) assay (AID 1508628);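 further: SH-SY5Y cells given compound 16 h then thapsigargin 100 nM for 4 h; series mostly up to about 76 µM; nearly all actives have a fitted effect of over 40% in size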
Summary of the method: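 We seeded SH-SY5Y-GLuc-SERCaMP cells, added compounds (three concentrations in the primary run, eleven up to 76.6 uM in confirmation), incubated 16 h, depleted ER calcium with thapsigargin, and read luciferase 4 h later.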

[12] = Cell Viability qHTS for small molecule stabilizers of the endoplasmic reticulum resident proteome (AID 1508629); conditions: cell viability counter-screen, 100 nM thapsigargin for final 4 h;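 further: human SH-SY5Y neuroblastoma cells carrying the GLuc-SERCaMP reporter; compound exposure about 46 h in total before the viability read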

Cytochrome P450 2D6 (Homo sapiens), sequence (P10635 whole entry, looked up): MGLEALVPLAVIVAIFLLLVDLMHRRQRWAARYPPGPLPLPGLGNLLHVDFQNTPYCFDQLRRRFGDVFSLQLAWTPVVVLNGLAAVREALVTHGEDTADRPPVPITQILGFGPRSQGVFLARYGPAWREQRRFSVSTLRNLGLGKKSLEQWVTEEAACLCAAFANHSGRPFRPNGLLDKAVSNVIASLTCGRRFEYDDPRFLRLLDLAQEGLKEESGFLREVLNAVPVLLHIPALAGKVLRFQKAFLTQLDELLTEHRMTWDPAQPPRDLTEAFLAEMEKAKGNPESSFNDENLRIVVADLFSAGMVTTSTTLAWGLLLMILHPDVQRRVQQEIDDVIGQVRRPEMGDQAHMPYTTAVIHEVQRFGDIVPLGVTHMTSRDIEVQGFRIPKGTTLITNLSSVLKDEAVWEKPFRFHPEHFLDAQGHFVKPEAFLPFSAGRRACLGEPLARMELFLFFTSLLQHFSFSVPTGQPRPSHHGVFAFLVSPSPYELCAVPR
Calcium and integrin-binding protein 1 (Homo sapiens), sequence (Q99828 whole entry, looked up): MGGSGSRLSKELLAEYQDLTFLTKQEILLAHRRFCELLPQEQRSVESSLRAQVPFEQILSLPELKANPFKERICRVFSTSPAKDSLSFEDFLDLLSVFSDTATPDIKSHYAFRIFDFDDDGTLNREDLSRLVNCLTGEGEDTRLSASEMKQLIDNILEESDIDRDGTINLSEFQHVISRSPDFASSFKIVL
Cytochrome P450 2C9 (Homo sapiens), sequence (P11712 whole entry, looked up): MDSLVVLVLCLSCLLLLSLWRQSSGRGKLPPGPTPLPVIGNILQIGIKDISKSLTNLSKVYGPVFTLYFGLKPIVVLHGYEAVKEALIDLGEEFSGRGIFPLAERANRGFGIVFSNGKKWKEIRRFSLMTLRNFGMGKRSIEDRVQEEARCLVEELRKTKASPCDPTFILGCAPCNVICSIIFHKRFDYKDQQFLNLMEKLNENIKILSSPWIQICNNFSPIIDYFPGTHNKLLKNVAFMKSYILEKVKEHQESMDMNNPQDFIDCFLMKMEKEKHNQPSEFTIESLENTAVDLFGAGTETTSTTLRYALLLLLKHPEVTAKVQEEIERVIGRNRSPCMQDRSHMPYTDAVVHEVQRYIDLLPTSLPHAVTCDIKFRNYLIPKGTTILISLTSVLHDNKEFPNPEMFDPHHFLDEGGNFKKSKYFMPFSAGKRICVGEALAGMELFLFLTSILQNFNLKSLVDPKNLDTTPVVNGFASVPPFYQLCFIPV
Protein phosphatase 1D (Homo sapiens), sequence (O15297 whole entry, looked up): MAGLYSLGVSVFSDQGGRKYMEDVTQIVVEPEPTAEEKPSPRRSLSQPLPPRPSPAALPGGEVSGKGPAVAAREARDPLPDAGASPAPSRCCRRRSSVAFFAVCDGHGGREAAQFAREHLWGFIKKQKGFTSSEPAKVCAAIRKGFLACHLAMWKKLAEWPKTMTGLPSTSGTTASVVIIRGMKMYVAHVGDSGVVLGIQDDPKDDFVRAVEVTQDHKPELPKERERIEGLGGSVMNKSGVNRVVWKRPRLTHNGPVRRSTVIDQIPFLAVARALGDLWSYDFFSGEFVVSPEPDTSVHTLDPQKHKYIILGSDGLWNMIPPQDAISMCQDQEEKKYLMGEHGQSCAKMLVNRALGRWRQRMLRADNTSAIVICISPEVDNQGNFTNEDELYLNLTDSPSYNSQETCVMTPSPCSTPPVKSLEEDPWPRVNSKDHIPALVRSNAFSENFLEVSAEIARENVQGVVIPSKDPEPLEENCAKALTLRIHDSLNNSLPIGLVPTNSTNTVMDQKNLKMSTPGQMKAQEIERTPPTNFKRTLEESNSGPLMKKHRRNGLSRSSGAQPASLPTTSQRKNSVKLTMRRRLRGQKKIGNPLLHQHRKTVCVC

| Structure (SMILES) | outcome [1] | outcome [2] | outcome [3] | outcome [4] | outcome [5] | Potency [6] | Potency [7] | Potency [8] | outcome [9] | outcome [10] | Potency [11] | max response [12] |
| --- | --- | --- | --- | --- | --- | --- | --- | --- | --- | --- | --- | --- |
| Cc1cc(OI)c(C(C)C)cc1-c1cc(C(C)C)c(OI)cc1C | inactive | inactive | inactive | inactive | inactive | inactive | 12.3 µM (active) |  |  |  |  |  |
| C=CCNC(N)=S | inactive | inactive | inactive | inactive |  | inactive | inactive | inactive |  |  |  |  |
| CC(C)c1cc2c(cc1S(=O)(=O)O)[C@@]1(C)CCC[C@@](C)(C(=O)O)[C@@H]1CC2 | inactive | inactive | inactive | inactive |  | inactive | inactive | inactive |  |  |  |  |
| Nc1c2c(nc3c1CCC3)CCCC2 | inactive | inactive | inactive |  | inactive | inactive | inactive | 12.3 µM (active) | inactive |  |  |  |
| COC(=O)c1ccc(O)cc1 | inactive | inactive | inactive | inactive | inactive | inactive | inactive | inactive |  |  |  |  |
| Cc1c(N(C)C)c(=O)n(-c2ccccc2)n1C | inactive | inactive | inactive | inactive | inactive | inactive |  | inactive |  |  |  |  |
| O=S1(=O)OC(c2ccc(O)cc2)(c2ccc(O)cc2)c2ccccc21 | inactive | inactive | inactive | inactive |  | inactive | 1.95 µM (active) | inactive |  |  |  |  |
| CCc1cccc(CC)c1NC(=O)CN(CC(=O)O)CC(=O)O | inactive | inactive | inactive | inactive | inactive | inactive | inactive | inactive |  |  |  |  |
| CCOC(N)=O | inactive | inactive | inactive | inactive |  | inactive | inactive | inactive |  |  |  |  |
| Cc1c(NC(C)C)c(=O)n(-c2ccccc2)n1C | inactive | inactive | inactive | inactive |  | inactive | inactive |  | inactive |  |  |  |
| Cc1cc(C)c(NC(=O)CN(CC(=O)O)CC(=O)O)c(C)c1Br | inactive | inactive | inactive | inactive | inactive | inactive | inactive | inactive |  |  |  |  |
| O=C(O)CCCCC1CCSS1 (stereo not given) | inactive | inactive | inactive | inactive |  | inactive | inactive | inactive |  |  |  |  |
| CN1C[C@@H]2C[C@H]1CN2c1cc2c(cc1F)c(=O)c(C(=O)O)cn2C1CC1 | inactive | inactive | inactive | inactive |  | inactive | inactive | inactive |  |  |  |  |
| CN1C(C)(C)CCCC1(C)C | inactive | inactive | inactive |  | inactive | inactive |  | 3.89 µM (active) | inactive |  |  |  |
| O=C1CC[C@@H](C(=O)O)N1 | inactive | inactive | inactive | inactive | inactive | inactive | inactive | inactive |  |  |  |  |
| COc1nccnc1NS(=O)(=O)c1ccc(N)cc1 | inactive | inactive | inactive | inactive |  | inactive | inactive | inactive |  |  |  |  |
| CCC(C)(CN(C)C)OC(=O)c1ccccc1 (stereo not given) | inactive | inactive | inactive | inactive |  | inactive |  |  |  |  |  |  |
| CN(C/C=C/C#CC(C)(C)C)Cc1cccc2ccccc12 | inactive | inactive | inactive | inactive | inactive | inactive |  | 0.0347 µM (active) |  |  |  |  |
| Cn1c([N+](=O)[O-])cnc1COC(N)=O | inactive | inactive | inactive | inactive | inactive | inactive | inactive | inactive |  |  |  |  |
| CNc1c2c(nn1C)CCCC2 | inactive | inactive | inactive |  | inactive | inactive | inactive | inactive | inactive |  |  |  |
| CCN(CC)C(=O)c1cccc(C)c1 | inactive | inactive | inactive | inactive |  | inactive | inactive | inactive |  | inactive | inactive | 12.2% |
| CC(=O)N1C[C@H](O)C[C@H]1C(=O)O | inactive | inactive | inactive | inactive |  | inactive | inactive | inactive |  |  |  |  |
| CC(=O)N[C@@H](CC(C)C)C(=O)O | inactive | inactive | inactive | inactive | inactive | inactive |  |  |  |  |  |  |
| O=C(c1ccccc1)C(O)c1ccccc1 (stereo not given) | inactive | inactive | inactive | inactive |  | inactive | inactive | inactive |  |  |  |  |
| COc1ccccc1OCC(O)CO (stereo not given) | inactive | inactive | inactive | inactive |  | inactive |  |  |  |  |  |  |

— PubChem BioAssay (NCATS)
